According to PubChem BioAssay (NCI):
The panel holds about 79,000 compounds, 15% with a hit somewhere; the sample as a whole holds those more often. Values without a mark were called inactive. Calls of active or inactive are those of the source. No stated cut-off is given here; in the data, active means growth inhibition above about 70%; inactive means the rest.

Assays:
[1] = NCI Yeast Anticancer Drug Screen. Data for the rad52 strain (AID 147);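 further: 0% = growth of vehicle-treated control cultures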; conditions: S. cerevisiae rad52 mutant growth inhibition, hits give high values
Procedure, shortened: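 Measured: yeast growth inhibition. System: strain with a defined DNA damage repair alteration. Reference: vehicle-treated control cultures.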

[2] = NCI Yeast Anticancer Drug Screen. Data for the wt1 strain (AID 149);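 further: 0% = growth of vehicle-treated wt1 cultures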; conditions: S. cerevisiae wt1 strain (SPY 50644) growth inhibition, hits give high values
Procedure, shortened: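 Using yeast strain wt1, compound-induced growth inhibition was determined against vehicle-treated cultures.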

[3] = NCI Yeast Anticancer Drug Screen. Data for the mgt1 strain (AID 153); conditions: S. cerevisiae mgt1 mutant growth inhibition, hits give high values
Procedure, shortened: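 After exposure of the mgt1 yeast mutant to compound, growth was measured and reported as inhibition compared with vehicle controls.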

[4] = NCI Yeast Anticancer Drug Screen. Data for the rad50 strain (AID 155);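 further: 0% = growth of vehicle-only cultures of the same strain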; conditions: S. cerevisiae rad50 strain growth inhibition, hits give high values
Procedure, shortened: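 Relative growth inhibition (compound vs vehicle) was measured in yeast with a defined repair-gene alteration.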

[5] = NCI Yeast Anticancer Drug Screen. Data for the mec2-1 strain (AID 157); conditions: S. cerevisiae mec2-1 strain, hits give high values
Procedure, shortened: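 Test agents were screened against the mec2-1 yeast strain, with defined DNA repair or cell cycle alteration. Growth was scored as inhibition against vehicle-only controls.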

[6] = NCI Yeast Anticancer Drug Screen. Data for the rad14 strain (AID 159);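 further: 0% = growth of vehicle-treated control cultures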; conditions: S. cerevisiae rad14 strain growth inhibition, hits give high values
Procedure, shortened: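 Screen for anticancer potential: a yeast strain altered in DNA damage repair is grown with compound, and reduced growth is quantified against vehicle controls.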

[7] = NCI Yeast Anticancer Drug Screen. Data for the sgs1 mgt1 strain (AID 161);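 further: 0% = growth of cultures given vehicle only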; conditions: S. cerevisiae sgs1 mgt1 strain, hits give high values
Procedure, shortened: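 Mutant yeast exposed to compound; growth scored against vehicle-only wells.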

[8] = NCI Yeast Anticancer Drug Screen. Data for the CLN2oe strain (AID 163);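 further: 0% = growth of vehicle-only control cultures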; conditions: S. cerevisiae CLN2oe strain, hits give high values
Procedure, shortened: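 Here, growth inhibition in a cell-cycle-altered yeast strain after compound exposure was quantified against vehicle control growth.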

[9] = NCI Yeast Anticancer Drug Screen. Data for the bub3 strain (AID 167); conditions: S. cerevisiae bub3 mutant strain, hits give high values
Procedure, shortened: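 Screening used yeast with an engineered genetic alteration affecting cell cycle control. Compound-exposed cultures were compared with vehicle cultures, and reduced growth was taken as inhibition.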

[10] = NCI Yeast Anticancer Drug Screen. Data for the wt2 strain (AID 169);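 further: 0% = growth of vehicle-treated yeast cultures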; conditions: S. cerevisiae wt2 strain growth inhibition, hits give high values
Procedure, shortened: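 Genetically defined yeast strains from a DNA-repair/cell-cycle panel were used. Compound-exposed yeast growth was measured, and the inhibition was calculated relative to vehicle treatment.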

[11] = NCI Yeast Anticancer Drug Screen. Data for the mlh1 strain (AID 171);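 further: 0% = growth of vehicle-treated control cultures of the same strain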; conditions: S. cerevisiae mlh1 strain growth inhibition, hits give high values
Procedure, shortened: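 Here the genetically defined yeast mutant is grown with each compound, and the extent to which its growth falls below that of vehicle-exposed cells is reported.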

[12] = NCI Yeast Anticancer Drug Screen. Data for the sgs1 strain (AID 173);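 further: 0% = growth of vehicle-only control cultures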; conditions: S. cerevisiae sgs1 mutant, hits give high values
Procedure, shortened: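 Relative growth inhibition, referenced to vehicle, was determined in a yeast strain with a defined alteration affecting DNA damage repair or cell cycle control after compound exposure.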

[13] = NCI Yeast Anticancer Drug Screen. Data for the mlh1 rad18 strain (AID 175); conditions: S. cerevisiae mlh1 rad18 strain growth inhibition, hits give high values
Procedure, shortened: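 In this whole-cell yeast screen, a strain with altered DNA damage repair is challenged with compound, and its growth is measured against matched vehicle-treated controls.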

[14] = NCI Yeast Anticancer Drug Screen. Data for the rad18 strain (AID 177); conditions: S. cerevisiae rad18 mutant growth inhibition, hits give high values
Procedure, shortened: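 Screen uses a yeast strain with a defined lesion in DNA damage repair; compound effect is read as loss of growth compared to untreated vehicle cultures.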

[15] = NCI Yeast Anticancer Drug Screen. Data for the rad50EPP+ strain (AID 151);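 further: 0% = growth of vehicle-treated control cultures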; conditions: S. cerevisiae rad50 mutant strain, hits give high values
Procedure, shortened: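 One strain with a rad50 alteration (rad50EPP+) was compound-treated, its growth then compared to that of vehicle controls.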

[16] = NCI Yeast Anticancer Drug Screen. Data for the cln2 rad14 strain (AID 165);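 further: 0% = growth equal to vehicle treated cultures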; conditions: S. cerevisiae cln2 rad14 strain, hits give high values
Procedure, shortened: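 Growth of compound-exposed yeast (cln2 rad14 genotype) measured and expressed as inhibition relative to vehicle.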

[17] = at 5.0 µM (retest, dose inferred, filed as 0.5)
[18] = at 50.0 µM (retest, dose inferred, filed as 5.0)

O=[n+]1c2ccc(Cl)cc2n([O-])c2ccc(Cl)cc21 showed a growth inhibition ([1]; at 1.2 µM) of 5%, a growth inhibition ([1]; at 3.7 µM) of 12% and a growth inhibition ([1]; at 11.0 µM) of 23%. It also gave a growth inhibition ([1]; at 33.0 µM) of 44%, a growth inhibition ([1]; at 100.0 µM) of 57% and a growth inhibition ([2]; at 1.2 µM) of -2%. The growth inhibition ([2]; at 3.7 µM) was 2%, the growth inhibition ([2]; at 11.0 µM) was 2% and the growth inhibition ([2]; at 33.0 µM) was 7%. It also gave a growth inhibition ([2]; at 100.0 µM) of 12%, a growth inhibition ([3]; at 1.2 µM) of -3% and a growth inhibition ([3]; at 3.7 µM) of -1%. The growth inhibition ([3]; at 11.0 µM) was 2%, the growth inhibition ([3]; at 33.0 µM) was 5% and the growth inhibition ([3]; at 100.0 µM) was 10%. The growth inhibition ([4]; at 1.2 µM) was 9%, the growth inhibition ([4]; at 3.7 µM) was 19% and the growth inhibition [4, 17] was -9%. For the same compound, the growth inhibition ([4]; at 11.0 µM) was 39%, the growth inhibition ([4]; at 33.0 µM) was 61% and the growth inhibition [4, 18] was 47%. The growth inhibition ([4]; at 50.0 µM) was -5.4%, the growth inhibition ([4]; at 100.0 µM) was 81% (active) and the growth inhibition ([5]; at 1.2 µM) was -1%. It also gave a growth inhibition ([5]; at 3.7 µM) of 0%, a growth inhibition [5, 17] of 1% and a growth inhibition ([5]; at 11.0 µM) of 2%. The growth inhibition ([5]; at 33.0 µM) was 9%, the growth inhibition [5, 18] was -5% and the growth inhibition ([5]; at 50.0 µM) was -1%. The growth inhibition ([5]; at 100.0 µM) was 15%, the growth inhibition ([6]; at 1.2 µM) was 0% and the growth inhibition ([6]; at 3.7 µM) was 2%. The growth inhibition ([6]; at 11.0 µM) was 4%, the growth inhibition ([6]; at 33.0 µM) was 6% and the growth inhibition ([6]; at 100.0 µM) was 10%. The growth inhibition [7, 17] was -4%, the growth inhibition [7, 18] was 20% and the growth inhibition ([7]; at 50.0 µM) was 13.3%. The growth inhibition ([8]; at 1.2 µM) was -1%, the growth inhibition ([8]; at 3.7 µM) was 0% and the growth inhibition ([8]; at 11.0 µM) was 0%. For the same compound, the growth inhibition ([8]; at 33.0 µM) was -1%, the growth inhibition ([8]; at 100.0 µM) was -1% and the growth inhibition ([9]; at 1.2 µM) was -1%. For the same compound, the growth inhibition ([9]; at 3.7 µM) was 0%, the growth inhibition [9, 17] was 11% and the growth inhibition ([9]; at 11.0 µM) was 2%. For the same compound, the growth inhibition ([9]; at 33.0 µM) was 9%, the growth inhibition [9, 18] was 22% and the growth inhibition ([9]; at 50.0 µM) was -7.55%. For the same compound, the growth inhibition ([9]; at 100.0 µM) was 14%, the growth inhibition ([10]; at 1.2 µM) was -5% and the growth inhibition ([10]; at 3.7 µM) was -8%. The growth inhibition ([10]; at 11.0 µM) was 0%, the growth inhibition ([10]; at 33.0 µM) was -5% and the growth inhibition ([10]; at 100.0 µM) was 10%. The growth inhibition ([11]; at 1.2 µM) was -1%, the growth inhibition ([11]; at 3.7 µM) was 1% and the growth inhibition ([11]; at 11.0 µM) was 0%. For the same compound, the growth inhibition ([11]; at 33.0 µM) was 0%, the growth inhibition ([11]; at 100.0 µM) was 5% and the growth inhibition ([12]; at 1.2 µM) was -6%. It also gave a growth inhibition ([12]; at 3.7 µM) of -27%, a growth inhibition ([12]; at 11.0 µM) of 4% and a growth inhibition ([12]; at 33.0 µM) of 21%. The growth inhibition ([12]; at 100.0 µM) was 23%, the growth inhibition [13, 17] was 11% and the growth inhibition [13, 18] was 84% (active). For the same compound, the growth inhibition ([13]; at 50.0 µM) was 11.7%, the growth inhibition ([14]; at 1.2 µM) was 4% and the growth inhibition ([14]; at 3.7 µM) was 12%. The growth inhibition ([14]; at 11.0 µM) was 25%, the growth inhibition ([14]; at 33.0 µM) was 37% and the growth inhibition ([14]; at 100.0 µM) was 63%.
With O=[N+]([O-])c1cccc2nc3ccccc3c(NCCCN3CCOCC3)c12 the growth inhibition ([1]; at 1.2 µM) was 95% (active), the growth inhibition ([1]; at 3.7 µM) was 97% (active) and the growth inhibition ([1]; at 11.0 µM) was 98% (active). For the same compound, the growth inhibition ([1]; at 33.0 µM) was 98% (active), the growth inhibition ([1]; at 100.0 µM) was 98% (active) and the growth inhibition ([15]; at 1.2 µM) was 19%. For the same compound, the growth inhibition ([15]; at 3.7 µM) was 46%, the growth inhibition ([15]; at 11.0 µM) was 76% (active) and the growth inhibition ([15]; at 33.0 µM) was 92% (active). The growth inhibition ([15]; at 100.0 µM) was 96% (active), the growth inhibition ([3]; at 1.2 µM) was 16% and the growth inhibition ([3]; at 3.7 µM) was 43%. The growth inhibition ([3]; at 11.0 µM) was 91% (active), the growth inhibition ([3]; at 33.0 µM) was 97% (active) and the growth inhibition ([3]; at 100.0 µM) was 98% (active). The growth inhibition ([4]; at 1.2 µM) was 89% (active), the growth inhibition ([4]; at 3.7 µM) was 94% (active) and the growth inhibition [4, 17] was 85% (active). The growth inhibition ([4]; at 11.0 µM) was 96% (active), the growth inhibition ([4]; at 33.0 µM) was 97% (active) and the growth inhibition [4, 18] was 97% (active). The growth inhibition ([4]; at 50.0 µM) was 96% (active), the growth inhibition ([4]; at 100.0 µM) was 98% (active) and the growth inhibition ([5]; at 1.2 µM) was 90% (active). For the same compound, the growth inhibition ([5]; at 3.7 µM) was 97% (active), the growth inhibition [5, 17] was 91% (active) and the growth inhibition ([5]; at 11.0 µM) was 98% (active). The growth inhibition ([5]; at 33.0 µM) was 99% (active), the growth inhibition [5, 18] was 99% (active) and the growth inhibition ([5]; at 50.0 µM) was 97.3% (active). For the same compound, the growth inhibition ([5]; at 100.0 µM) was 99% (active), the growth inhibition ([6]; at 1.2 µM) was 98% (active) and the growth inhibition ([6]; at 3.7 µM) was 98% (active). The growth inhibition ([6]; at 11.0 µM) was 98% (active), the growth inhibition ([6]; at 33.0 µM) was 98% (active) and the growth inhibition ([6]; at 100.0 µM) was 98% (active). The growth inhibition [7, 17] was 92% (active), the growth inhibition [7, 18] was 98% (active) and the growth inhibition ([7]; at 50.0 µM) was 96.9% (active). For the same compound, the growth inhibition ([8]; at 1.2 µM) was -7%, the growth inhibition ([8]; at 3.7 µM) was 46% and the growth inhibition ([8]; at 11.0 µM) was 92% (active). For the same compound, the growth inhibition ([8]; at 33.0 µM) was 96% (active), the growth inhibition ([8]; at 100.0 µM) was 99% (active) and the growth inhibition [16, 17] was 98% (active). The growth inhibition [16, 18] was 99% (active), the growth inhibition ([16]; at 50.0 µM) was 98.4% (active) and the growth inhibition ([9]; at 1.2 µM) was -14%. It also gave a growth inhibition ([9]; at 3.7 µM) of 0%, a growth inhibition [9, 17] of 0% and a growth inhibition ([9]; at 11.0 µM) of 53%. For the same compound, the growth inhibition ([9]; at 33.0 µM) was 93% (active), the growth inhibition [9, 18] was 97% (active) and the growth inhibition ([9]; at 50.0 µM) was 90.1% (active). The growth inhibition ([9]; at 100.0 µM) was 98% (active), the growth inhibition ([10]; at 1.2 µM) was -1% and the growth inhibition ([10]; at 3.7 µM) was 19%. For the same compound, the growth inhibition ([10]; at 11.0 µM) was 76% (active), the growth inhibition ([10]; at 33.0 µM) was 96% (active) and the growth inhibition ([10]; at 100.0 µM) was 98% (active). The growth inhibition ([11]; at 1.2 µM) was 16%, the growth inhibition ([11]; at 3.7 µM) was 54% and the growth inhibition ([11]; at 11.0 µM) was 94% (active). For the same compound, the growth inhibition ([11]; at 33.0 µM) was 98% (active), the growth inhibition ([11]; at 100.0 µM) was 99% (active) and the growth inhibition ([12]; at 1.2 µM) was 91% (active). The growth inhibition ([12]; at 3.7 µM) was 94% (active), the growth inhibition ([12]; at 11.0 µM) was 96% (active) and the growth inhibition ([12]; at 33.0 µM) was 97% (active). For the same compound, the growth inhibition ([12]; at 100.0 µM) was 98% (active), the growth inhibition [13, 17] was 95% (active) and the growth inhibition [13, 18] was 98% (active). The growth inhibition ([13]; at 50.0 µM) was 98.2% (active).
